Compounds without any hit were thinned out: in the full panel of roughly 79,000, 15% have a hit. The source made the active and inactive calls. No stated cut-off is given here; in the data, active means growth inhibition above about 70%; inactive means the rest.
What was measured:
[1] = NCI Yeast Anticancer Drug Screen. Data for the rad52 strain (AID 147);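 further: 0% = growth of vehicle-treated control cultures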; conditions: S. cerevisiae rad52 mutant growth inhibition, stronger effect = higher value
Summary of the method: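 Screen used a yeast mutant impaired in DNA repair. After compound exposure, growth was measured. Values reflect inhibition compared with vehicle-treated cells.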

[2] = NCI Yeast Anticancer Drug Screen. Data for the wt1 strain (AID 149);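 further: 0% = growth of vehicle-treated wt1 cultures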; conditions: S. cerevisiae wt1 strain (SPY 50644) growth inhibition, stronger effect = higher value
Summary of the method: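 The wt1 strain was treated with compounds, and growth was compared with vehicle-treated cultures to give inhibition.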

[3] = NCI Yeast Anticancer Drug Screen. Data for the rad50EPP+ strain (AID 151);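 further: 0% = growth of vehicle-treated control cultures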; conditions: S. cerevisiae rad50 mutant strain, stronger effect = higher value
Summary of the method: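 Exposing the rad50EPP+ strain to each compound, growth was compared with vehicle-only cultures to give inhibition.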

[4] = NCI Yeast Anticancer Drug Screen. Data for the mgt1 strain (AID 153); conditions: S. cerevisiae mgt1 mutant growth inhibition, stronger effect = higher value
Summary of the method: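 Genetically defined yeast (mgt1) treated with compound; inhibition of growth expressed against vehicle-treated controls.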

[5] = NCI Yeast Anticancer Drug Screen. Data for the rad50 strain (AID 155);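 further: 0% = growth of vehicle-only cultures of the same strain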; conditions: S. cerevisiae rad50 strain growth inhibition, stronger effect = higher value
Summary of the method: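 Cells are treated with compound, grown, and their growth is then scored against vehicle-only cultures of the same repair-deficient yeast strain.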

[6] = NCI Yeast Anticancer Drug Screen. Data for the mec2-1 strain (AID 157); conditions: S. cerevisiae mec2-1 strain, stronger effect = higher value
Summary of the method: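 Readout is yeast growth inhibition, normalised to vehicle-treated controls, in the mec2-1 strain exposed to compound.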

[7] = NCI Yeast Anticancer Drug Screen. Data for the rad14 strain (AID 159);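 further: 0% = growth of vehicle-treated control cultures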; conditions: S. cerevisiae rad14 strain growth inhibition, stronger effect = higher value
Summary of the method: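 Readout: yeast growth inhibition, referenced to vehicle-only cultures. Strain bears a defined alteration in DNA damage repair.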

[8] = NCI Yeast Anticancer Drug Screen. Data for the sgs1 mgt1 strain (AID 161);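 further: 0% = growth of cultures given vehicle only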; conditions: S. cerevisiae sgs1 mgt1 strain, stronger effect = higher value
Summary of the method: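 Compounds are added to genetically altered yeast, and growth is compared with cultures given vehicle alone to give percent inhibition.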

[9] = NCI Yeast Anticancer Drug Screen. Data for the CLN2oe strain (AID 163);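 further: 0% = growth of vehicle-only control cultures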; conditions: S. cerevisiae CLN2oe strain, stronger effect = higher value
Summary of the method: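 Values reflect how much compound exposure reduced yeast growth, referenced to vehicle-exposed cells. Assay organism is a strain with a defined genetic change affecting cell-cycle control.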

[10] = NCI Yeast Anticancer Drug Screen. Data for the cln2 rad14 strain (AID 165);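 further: 0% = growth equal to vehicle treated cultures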; conditions: S. cerevisiae cln2 rad14 strain, stronger effect = higher value
Summary of the method: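 Relative to vehicle controls, growth inhibition of compound-treated cln2 rad14 yeast was recorded.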

[11] = NCI Yeast Anticancer Drug Screen. Data for the bub3 strain (AID 167); conditions: S. cerevisiae bub3 mutant strain, stronger effect = higher value
Summary of the method: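 Part of a panel of yeast mutants defective in DNA damage repair or cell cycle regulation. Each strain is grown with compound, and inhibition is calculated relative to solvent-treated cultures.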

[12] = NCI Yeast Anticancer Drug Screen. Data for the wt2 strain (AID 169);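 further: 0% = growth of vehicle-treated yeast cultures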; conditions: S. cerevisiae wt2 strain growth inhibition, stronger effect = higher value
Summary of the method: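 Values express reduction in yeast growth under compound treatment, referenced to vehicle-treated cells.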

[13] = NCI Yeast Anticancer Drug Screen. Data for the mlh1 strain (AID 171);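 further: 0% = growth of vehicle-treated control cultures of the same strain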; conditions: S. cerevisiae mlh1 strain growth inhibition, stronger effect = higher value
Summary of the method: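 Steps: expose the defined-mutant yeast strain to compound; expose a parallel culture to vehicle; measure growth; express compound effect as inhibition relative to the vehicle culture.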

[14] = NCI Yeast Anticancer Drug Screen. Data for the sgs1 strain (AID 173);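 further: 0% = growth of vehicle-only control cultures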; conditions: S. cerevisiae sgs1 mutant, stronger effect = higher value
Summary of the method: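 Treat defined-mutant yeast with compound; measure growth; calculate inhibition relative to vehicle-treated cells.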

[15] = NCI Yeast Anticancer Drug Screen. Data for the mlh1 rad18 strain (AID 175); conditions: S. cerevisiae mlh1 rad18 strain growth inhibition, stronger effect = higher value
Summary of the method: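 Test agents were incubated with a yeast strain of defined genotype (DNA damage repair defect). Inhibition of growth was derived by comparison with vehicle-exposed cultures.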

[16] = NCI Yeast Anticancer Drug Screen. Data for the rad18 strain (AID 177); conditions: S. cerevisiae rad18 mutant growth inhibition, stronger effect = higher value
Summary of the method: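 A genetically defined yeast mutant impaired in DNA damage repair was treated with test compounds, then its growth was measured against cultures receiving vehicle alone.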

[17] = at 5.0 µM (retest, dose inferred, filed as 0.5)
[18] = at 50.0 µM (retest, dose inferred, filed as 5.0)

Measured: growth inhibition

CC(C)NCCCNc1c2ccccc2nc2cccc([N+](=O)[O-])c12
active: [1]; at 1.2 µM 93% | [1]; at 3.7 µM 96% | [1]; at 11.0 µM 97% | [1]; at 33.0 µM 97% | [1]; at 100.0 µM 97% | [2]; at 11.0 µM 88% | [2]; at 33.0 µM 96% | [2]; at 100.0 µM 97% | [3]; at 1.2 µM 86% | [3]; at 3.7 µM 93% | [3]; at 11.0 µM 95% | [3]; at 33.0 µM 96% | [3]; at 100.0 µM 97% | [4]; at 33.0 µM 92% | [4]; at 100.0 µM 96% | [5]; at 1.2 µM 90% | [5]; at 3.7 µM 93% | [5]; [17] 95% | [5]; at 11.0 µM 95% | [5]; at 33.0 µM 96% | [5]; [18] 99% | [5]; at 50.0 µM 83.3% | [5]; at 100.0 µM 97% | [6]; at 1.2 µM 94% | [6]; at 3.7 µM 97% | [6]; [17] 93% | [6]; at 11.0 µM 97% | [6]; at 33.0 µM 98% | [6]; [18] 98% | [6]; at 50.0 µM 86.5% | [6]; at 100.0 µM 98% | [7]; at 1.2 µM 98% | [7]; at 3.7 µM 98% | [7]; at 11.0 µM 97% | [7]; at 33.0 µM 99% | [7]; at 100.0 µM 99% | [8]; [17] 94% | [8]; [18] 98% | [8]; at 50.0 µM 80.8% | [9]; at 3.7 µM 88% | [9]; at 11.0 µM 96% | [9]; at 33.0 µM 97% | [9]; at 100.0 µM 98% | [10]; [17] 98% | [10]; [18] 99% | [10]; at 50.0 µM 85.7% | [11]; at 11.0 µM 90% | [11]; at 33.0 µM 96% | [11]; [18] 99% | [11]; at 100.0 µM 96% | [12]; at 3.7 µM 74% | [12]; at 11.0 µM 94% | [12]; at 33.0 µM 97% | [12]; at 100.0 µM 97% | [13]; at 3.7 µM 75% | [13]; at 11.0 µM 91% | [13]; at 33.0 µM 95% | [13]; at 100.0 µM 96% | [14]; at 1.2 µM 92% | [14]; at 3.7 µM 94% | [14]; at 11.0 µM 96% | [14]; at 33.0 µM 97% | [14]; at 100.0 µM 98% | [15]; [17] 97% | [15]; [18] 99% | [15]; at 50.0 µM 77% | [16]; at 1.2 µM 97% | [16]; at 3.7 µM 96% | [16]; at 11.0 µM 97% | [16]; at 33.0 µM 97% | [16]; at 100.0 µM 97%
inactive: [2]; at 1.2 µM 13% | [2]; at 3.7 µM 57% | [4]; at 1.2 µM -1% | [4]; at 3.7 µM 38% | [4]; at 11.0 µM 58% | [9]; at 1.2 µM 35% | [11]; at 1.2 µM -11% | [11]; at 3.7 µM 53% | [11]; [17] -4% | [11]; at 50.0 µM 66.8% | [12]; at 1.2 µM 28% | [13]; at 1.2 µM 28%

O=C1c2ccccc2-c2ccc(N=Cc3ccccc3)cc21
active: [1]; at 100.0 µM 96% | [3]; at 33.0 µM 87% | [3]; at 100.0 µM 97% | [5]; at 50.0 µM 82.5% | [5]; at 100.0 µM 96% | [12]; at 100.0 µM 92% | [13]; at 100.0 µM 79% | [14]; at 100.0 µM 86% | [16]; at 100.0 µM 84%
inactive: [1]; at 1.2 µM -6% | [1]; at 3.7 µM -8% | [1]; at 11.0 µM 10% | [1]; at 33.0 µM 68% | [2]; at 1.2 µM 1% | [2]; at 3.7 µM 8% | [2]; at 11.0 µM 14% | [2]; at 33.0 µM 27% | [2]; at 100.0 µM 69% | [3]; at 1.2 µM -2% | [3]; at 3.7 µM 24% | [3]; at 11.0 µM 34% | [4]; at 1.2 µM -4% | [4]; at 3.7 µM -2% | [4]; at 11.0 µM -5% | [4]; at 33.0 µM -1% | [4]; at 100.0 µM 58% | [5]; at 1.2 µM -14% | [5]; at 3.7 µM -11% | [5]; [17] 8% | [5]; at 11.0 µM 26% | [5]; at 33.0 µM 66% | [5]; [18] 51% | [6]; at 1.2 µM -4% | [6]; at 3.7 µM -2% | [6]; [17] 4% | [6]; at 11.0 µM -3% | [6]; at 33.0 µM 2% | [6]; [18] 21% | [6]; at 50.0 µM 5% | [6]; at 100.0 µM 24% | [7]; at 1.2 µM 3% | [7]; at 3.7 µM 2% | [7]; at 11.0 µM 3% | [7]; at 33.0 µM 18% | [7]; at 100.0 µM 45% | [8]; [17] 5% | [8]; [18] 27% | [8]; at 50.0 µM 36.9% | [9]; at 1.2 µM -7% | [9]; at 3.7 µM -11% | [9]; at 11.0 µM -13% | [9]; at 33.0 µM -8% | [9]; at 100.0 µM 24% | [10]; [17] -2% | [10]; [18] 9% | [10]; at 50.0 µM 6.45% | [11]; at 1.2 µM -6% | [11]; at 3.7 µM -3% | [11]; [17] 0% | [11]; at 11.0 µM -1% | [11]; at 33.0 µM 9% | [11]; [18] 18% | [11]; at 50.0 µM 31.6% | [11]; at 100.0 µM 54% | [12]; at 1.2 µM 5% | [12]; at 3.7 µM 6% | [12]; at 11.0 µM 18% | [12]; at 33.0 µM 51% | [13]; at 1.2 µM -2% | [13]; at 3.7 µM -8% | [13]; at 11.0 µM -5% | [13]; at 33.0 µM 23% | [14]; at 1.2 µM -13% | [14]; at 3.7 µM -11% | [14]; at 11.0 µM -4% | [14]; at 33.0 µM 19% | [15]; [17] -12% | [15]; [18] 46% | [15]; at 50.0 µM 56.5% | [16]; at 1.2 µM -10% | [16]; at 3.7 µM -8% | [16]; at 11.0 µM -4% | [16]; at 33.0 µM 12%
